Compounds without any hit were thinned out: in the full panel of roughly 79,000, 15% have a hit. Values without a mark were called inactive. Activity calls are given as the source filed them. Cut-off read from the data, not from the text of the source: active = growth inhibition above about 70%; inactive = the rest.

The text below walks through data of PubChem BioAssay (NCI).

Assay [1] is described as follows: NCI Yeast Anticancer Drug Screen. Data for the rad50 strain (AID 155).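 Note: 0% = growth of vehicle-only cultures of the same strain.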 Particulars: S. cerevisiae rad50 strain growth inhibition, active compounds read high. The method, boiled down:
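Growth of the mutant yeast was measured after compound exposure and referenced to vehicle-treated cultures.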

Assay [2] can be described thus: NCI Yeast Anticancer Drug Screen. Data for the mec2-1 strain (AID 157). The note with it: S. cerevisiae mec2-1 strain, active compounds read high. The method, boiled down:
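Each compound was tested on mec2-1 yeast, a strain altered in DNA damage repair or cell cycle control. Growth inhibition is reported relative to vehicle.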

Assay [3] in a line: NCI Yeast Anticancer Drug Screen. Data for the sgs1 mgt1 strain (AID 161).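 Note: 0% = growth of cultures given vehicle only.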 Particulars: S. cerevisiae sgs1 mgt1 strain, active compounds read high. In short, it runs like this:
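Test agents were incubated with a DNA-repair-mutant yeast strain. Growth was then read and compared against vehicle-treated controls.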

Assay [4] can be described thus: NCI Yeast Anticancer Drug Screen. Data for the cln2 rad14 strain (AID 165).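 Note: 0% = growth equal to vehicle treated cultures.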 Particulars: S. cerevisiae cln2 rad14 strain, active compounds read high. The method, boiled down:
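Test compounds were added to cln2 rad14 yeast cultures; inhibition of growth was then determined by comparison with vehicle treatment.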

A short description of assay [5]: NCI Yeast Anticancer Drug Screen. Data for the bub3 strain (AID 167). Particulars: S. cerevisiae bub3 mutant strain, active compounds read high. In short, it runs like this:
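Whole-cell yeast assay. The mutant strain was incubated with compounds, and growth inhibition was determined by comparison with vehicle-treated cells.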

A short description of assay [6]: NCI Yeast Anticancer Drug Screen. Data for the mlh1 rad18 strain (AID 175). Particulars: S. cerevisiae mlh1 rad18 strain growth inhibition, active compounds read high. In short, it runs like this: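 Inhibition values reflect reduced growth of mutant yeast versus vehicle-treated controls following compound exposure; the mutations affect DNA damage repair.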
[7] abbreviates: at 5.0 µM (retest, dose inferred, filed as 0.5).
The mark [8] stands for this setting: at 50.0 µM (retest, dose inferred, filed as 5.0).

Regarding `CCCCN(CC)CC(C(C)=O)c1c(O)c2ccccc2oc1=O` (centres undefined), the growth inhibition is 8% in assay [1] (setting [7]); 22% in assay [1] (setting [8]); 66.8% in assay [1] (at 50.0 µM); 4% in assay [2] (setting [7]); 28% in assay [2] (setting [8]); 48.2% in assay [2] (at 50.0 µM). Further, the growth inhibition is 0% in assay [3] (setting [7]); 65% in assay [3] (setting [8]); 60.5% in assay [3] (at 50.0 µM); 15% in assay [4] (setting [7]); 59% in assay [4] (setting [8]); 45.2% in assay [4] (at 50.0 µM). Besides, the growth inhibition in assay [5] (setting [7]) was 21%; in assay [5] (setting [8]), 73% (active); in assay [5] (at 50.0 µM), 59%; in assay [6] (setting [7]), -13%; in assay [6] (setting [8]) it was 34%; in assay [6] (at 50.0 µM), 42.9%.

On to `CCOC(=O)C(/N=N\c1nn[nH]n1)/N=N/c1ncn[nH]1` (centres undefined), for which the growth inhibition in assay [1] (setting [7]) is -7%; in assay [1] (setting [8]), -8%; in assay [1] (at 50.0 µM) it was 97.7% (active); in assay [2] (setting [7]), -28%; in assay [2] (setting [8]) it was -6%; in assay [2] (at 50.0 µM), 99.5% (active). The growth inhibition in assay [3] (setting [7]) was -6%; in assay [3] (setting [8]), -1%; in assay [3] (at 50.0 µM), 73.2% (active); in assay [4] (setting [7]) it was -2%; in assay [4] (setting [8]), -10%; in assay [4] (at 50.0 µM), 93.2% (active). The growth inhibition in assay [5] (setting [7]) was -6%; in assay [5] (setting [8]), -3%; in assay [5] (at 50.0 µM) it was 98.8% (active); in assay [6] (setting [7]), -7%; in assay [6] (setting [8]), -5%; in assay [6] (at 50.0 µM) it was 99.2% (active).

`CC1=C(CO)C(=O)OC(C(C)C2CCC3C4CC5OC56C(O)C(N5CC5)=CC(=O)C6(C)C4CCC23C)C1` (centres undefined): the growth inhibition in assay [1] (setting [7]) was -7%; in assay [1] (setting [8]), 43%; in assay [1] (at 50.0 µM), 76.8% (active); in assay [2] (setting [7]), 3%; in assay [2] (setting [8]), 49%; in assay [2] (at 50.0 µM), 75.5% (active). Also, the growth inhibition in assay [3] (setting [7]) was -2%; in assay [3] (setting [8]), 42%; in assay [3] (at 50.0 µM), 70.2% (active); in assay [4] (setting [7]) it was 23%; in assay [4] (setting [8]), 57%; in assay [4] (at 50.0 µM), 28.9%. For the same compound, the growth inhibition was 13% in assay [5] (setting [7]); 77% (active) in assay [5] (setting [8]); 75.2% (active) in assay [5] (at 50.0 µM); -1% in assay [6] (setting [7]); 78% (active) in assay [6] (setting [8]); 69.8% in assay [6] (at 50.0 µM).

Regarding `COc1ccc(C2N(Cc3ccc(N(CCCl)CCCl)cc3C)CCCN2Cc2ccc(N(CCCl)CCCl)cc2C)cc1`, the growth inhibition in assay [1] (setting [7]) is 10%; in assay [1] (setting [8]), 98% (active); in assay [1] (at 50.0 µM), 97.1% (active); in assay [2] (setting [7]) it was -32%; in assay [2] (setting [8]) it was 96% (active); in assay [2] (at 50.0 µM), 99% (active). The growth inhibition in assay [3] (setting [7]) is 3%; in assay [3] (setting [8]), 99% (active); in assay [3] (at 50.0 µM), 99% (active); in assay [4] (setting [7]) it was 2%; in assay [4] (setting [8]) it was 94% (active); in assay [4] (at 50.0 µM), 75% (active). The growth inhibition in assay [5] (setting [7]) is 26%; in assay [5] (setting [8]), 96% (active); in assay [5] (at 50.0 µM), 98.3% (active); in assay [6] (setting [7]) it was 18%; in assay [6] (setting [8]), 97% (active); in assay [6] (at 50.0 µM) it was 98.5% (active).

Turning to `COc1ccc2c(c1O)-c1cccc3c1[C@@H](C2)N(CCCl)CC3`, the growth inhibition in assay [1] (setting [7]) was 30%; in assay [1] (setting [8]) it was 90% (active); in assay [1] (at 50.0 µM) it was 67.6%; in assay [2] (setting [7]), 15%; in assay [2] (setting [8]) it was 99% (active); in assay [2] (at 50.0 µM), 70.8% (active). The growth inhibition is 28% in assay [3] (setting [7]); 95% (active) in assay [3] (setting [8]); 57.6% in assay [3] (at 50.0 µM); 13% in assay [4] (setting [7]); 66% in assay [4] (setting [8]); 35.4% in assay [4] (at 50.0 µM). The growth inhibition in assay [5] (setting [7]) was 19%; in assay [5] (setting [8]) it was 98% (active); in assay [5] (at 50.0 µM), 44.4%; in assay [6] (setting [7]), 52%; in assay [6] (setting [8]), 98% (active); in assay [6] (at 50.0 µM), 86.6% (active).

Turning to `ClCCN(CCCl)c1ccc(CNCCCNCc2ccc(N(CCCl)CCCl)cc2)cc1`, the growth inhibition in assay [1] (setting [7]) is -1%; in assay [1] (setting [8]), 57%; in assay [1] (at 50.0 µM), 94.7% (active); in assay [2] (setting [7]), -13%; in assay [2] (setting [8]), 7%; in assay [2] (at 50.0 µM), 49%. For the same compound, the growth inhibition was -12% in assay [3] (setting [7]); 41% in assay [3] (setting [8]); 99.1% (active) in assay [3] (at 50.0 µM); -2% in assay [4] (setting [7]); 37% in assay [4] (setting [8]); 14.8% in assay [4] (at 50.0 µM). Besides, the growth inhibition in assay [5] (setting [7]) was -3%; in assay [5] (setting [8]), 38%; in assay [5] (at 50.0 µM) it was 43%; in assay [6] (setting [7]), 4%; in assay [6] (setting [8]) it was 98% (active); in assay [6] (at 50.0 µM), 99.2% (active).

Turning to `N#C[S-].[Nd+3].c1ccc(-c2ccccn2)nc1.c1ccc(-c2ccccn2)nc1.c1ccc(-c2ccccn2)nc1`, the growth inhibition in assay [1] (setting [7]) was 62%; in assay [1] (setting [8]), 99% (active); in assay [1] (at 50.0 µM), 91.2% (active); in assay [2] (setting [7]) it was 40%; in assay [2] (setting [8]), 99% (active); in assay [2] (at 50.0 µM) it was 94.1% (active). The growth inhibition in assay [3] (setting [7]) was 44%; in assay [3] (setting [8]), 99% (active); in assay [3] (at 50.0 µM) it was 93.5% (active); in assay [4] (setting [7]), 33%; in assay [4] (setting [8]), 96% (active); in assay [4] (at 50.0 µM), 92.5% (active). In addition, the growth inhibition was 62% in assay [5] (setting [7]); 100% (active) in assay [5] (setting [8]); 93% (active) in assay [5] (at 50.0 µM); 51% in assay [6] (setting [7]); 99% (active) in assay [6] (setting [8]); 92% (active) in assay [6] (at 50.0 µM).

Turning to `[Cl][Sn]1([c]2ccccc2)[O]CCNCC[O]1`, the growth inhibition in assay [1] (setting [7]) is 22%; in assay [1] (setting [8]), 97% (active); in assay [1] (at 50.0 µM), 88.1% (active); in assay [2] (setting [7]), 9%; in assay [2] (setting [8]) it was 99% (active); in assay [2] (at 50.0 µM) it was 91.2% (active). Moreover, the growth inhibition is 12% in assay [3] (setting [7]); 99% (active) in assay [3] (setting [8]); 90.8% (active) in assay [3] (at 50.0 µM); 6% in assay [4] (setting [7]); 97% (active) in assay [4] (setting [8]); 91.8% (active) in assay [4] (at 50.0 µM). The growth inhibition was 9% in assay [5] (setting [7]); 98% (active) in assay [5] (setting [8]); 90% (active) in assay [5] (at 50.0 µM); 19% in assay [6] (setting [7]); 97% (active) in assay [6] (setting [8]); 91.8% (active) in assay [6] (at 50.0 µM).
